Bioassay records as filed in PubChem BioAssay.
PKM2 inh = qHTS Assay for Inhibitors of Human Muscle isoform 2 Pyruvate Kinase; Pyruvate kinase PKM (Homo sapiens), P14618; purified PKM2, ATP generation, Kinase-Glo luminescence; Potency, µM (series often up to 57.5 µM), usual class: inhibitors; actives 0.058% (n = 260,000); AID 1634, 2009; also: nearly all actives have a fitted effect of over 60% in size
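Coupled luciferase luminescence (Kinase-Glo) detects ATP generated from 0.1 mM ADP and 0.5 mM PEP in imidazole buffer pH 7.2 with KCl, MgCl2; 1 h at room temperature. Enzyme at intermediate activity; normalized to uninhibited and no-enzyme controls.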
PKM2 inh dose = Confirmation Concentration-Response Assay for Inhibitors of Human Muscle isoform 2 Pyruvate Kinase | Potency, µM (highest dose often 57.5 µM), actives largely listed as inhibitors | purified hPK-M2, Kinase-Glo ATP luminescence, 1 h | actives 50% (n = 55) | shares compounds with PKM2 inh
FLuc counter = Secondary assay for Inhibitors of Human Pyruvate Kinase M2 isoform: FLuc Counterscreen. shares compounds with PKM2 inh. Kinase-Glo firefly luciferase, luminescence, 8 min. Potency, µM (top dose mostly 57.5 µM), hits mostly inhibitors. actives 30% (n = 55)
PKM2 inh LDH = Secondary assay for Inhibitors of Human Pyruvate Kinase M2 isoform | shares compounds with PKM2 inh | purified hPK-M2, LDH-coupled NADH fluorescence kinetic | Potency, µM (highest dose often 57.5 µM), most hits filed as inhibitors | 55 tested, under 10 active | AID 2267, 2010
Hits are given with their value; – = inactive; ? = inconclusive. Many of the other results were omitted from the sample, so hits are more common in it than they were. Calls follow the shape of the dose curve; as a rule, active = well fitted curve in the direction sought with a large enough effect; inconclusive = small, poorly fitted or top-dose-only effect, or another doubt; inactive = no such curve, though single readings can be large; an effect the other way counts as inactive or inconclusive.

SMILES	PKM2 inh	others
Cc1ccccc1N(CC(=O)NC1CCCC1)C(=O)c1csnn1	–
O=c1c2ccccc2[se]n1-c1ccccc1	6.3µM	PKM2 inh dose=5.8µM;FLuc counter=21µM;PKM2 inh LDH=?
CCOC(=O)N1CCN(C(C)C(=O)c2c[nH]c3ccccc23)CC1 (centres undefined)	–
O=C1c2ccccc2C(=O)N1SC1CCCCC1	–
Nn1c(COc2ccc(Cl)cc2)n[nH]c1=S	–
